# In publication PMC5540273 (PLoS ONE, 2017):
# Columns and labels:
# Settings in all cases: concentration: 1 μM, replicates: in singlicate; n = 1
# CDKL3 = test system: CDKL3
# CDKL5 = test system: CDKL5
# CHEK1 = test system: CHEK1
# CHEK2 = test system: CHEK2
# CIT = test system: CIT
# CLK1 = test system: CLK1
# CLK2 = test system: CLK2
# CLK3 = test system: CLK3
# CLK4 = test system: CLK4
# CSF1R-autoinhibited = test system: CSF1R-autoinhibited
# CSF1R = test system: CSF1R
# CSK = test system: CSK
# CSNK1A1L = test system: CSNK1A1L
# CSNK1A1 = test system: CSNK1A1
# CSNK1D = test system: CSNK1D
# CSNK1E = test system: CSNK1E
# CSNK1G1 = test system: CSNK1G1
# CSNK1G2 = test system: CSNK1G2
# CSNK1G3 = test system: CSNK1G3
# CSNK2A1 = test system: CSNK2A1
# 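Note: KINOMEscan kinase panel screen.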
SMILES,%Inh (CDKL3),%Inh (CDKL5),%Inh (CHEK1),%Inh (CHEK2),%Inh (CIT),%Inh (CLK1),%Inh (CLK2),%Inh (CLK3),%Inh (CLK4),%Inh (CSF1R-autoinhibited),%Inh (CSF1R),%Inh (CSK),%Inh (CSNK1A1L),%Inh (CSNK1A1),%Inh (CSNK1D),%Inh (CSNK1E),%Inh (CSNK1G1),%Inh (CSNK1G2),%Inh (CSNK1G3),%Inh (CSNK2A1)
CCCC(=O)Nc1n[nH]c2ncc(-c3cccc4ccccc34)cc12 [SB-642057],0%,3%,0%,0%,1%,30%,0%,0%,8%,0%,26%,0%,2%,0%,37%,19%,4%,0%,1%,0%
Nc1ncnc2c1ncn2-c1cccc2ccccc12 [SKF-97184],26%,3%,0%,17%,35%,0%,3%,6%,0%,33%,3%,0%,0%,0%,0%,11%,0%,0%,0%,0%
CCC(=O)c1c(-c2ccccc2)c2cc(Cl)ccc2c(=O)n1Cc1cc(S(C)(=O)=O)n(CC(F)F)n1,2%,8%,13%,0%,0%,8%,0%,0%,0%,0%,10%,73%,0%,0%,0%,1%,0%,7%,0%,0%
